Rows were chosen to be rich in hits. Some 4.7% of all compounds tested hit in one or more screens of this group.
D1 PAM: human D1 dopamine receptor positive modulation; HEK293 TREx D1 cells, calcium flux, dopamine EC20 potentiation; potentiation, % at 10 µM; AID 504651; hit rate 0.036% among 360,000; in the data active = potentiation above about 30%; also: 0% is about no effect
D1 antagonist: antagonists of human D1 dopamine receptor | HEK293 TREx D1 cells, calcium flux, dopamine EC80; active compounds read low | P21728 | hit rate 3.2% among 360,000 | activity change, negative = inhibition, % at 10 µM | AID 504652; in the data active = activity change below about -30%; also: % is scaled to controls: 0 for no effect and ±100 for the full control effect
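Antagonism measured as reduced calcium response to an EC80 dopamine addition following 180 s compound pre-read; cells were inducible HEK293 Trex D1 plated overnight at 30 C, read kinetically at 1 cycle/sec.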
D1 agonist: human D1 receptor agonism; hit rate 1% among 360,000; activation, % at 2 µM; P21728; HEK293 T-REx D1 cells, calcium flux, agonist mode; also: 0% is about no effect
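Inducible HEK293 T-REx D1 cells, force-coupled to calcium signalling, were plated at 4000 cells/well with tetracycline and held overnight at 30 C. After no-wash calcium dye loading, compound-evoked calcium rise over 180 s flagged agonists.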
TRHR agonist: TRH receptor (human) agonism; TRHR cells, calcium flux fluo-8, FDSS agonist mode; activation, % at 2 µM; P34981; hit rate 0.18% among 360,000; also: 0% is about no effect
Target sequence (P34981 whole entry, looked up): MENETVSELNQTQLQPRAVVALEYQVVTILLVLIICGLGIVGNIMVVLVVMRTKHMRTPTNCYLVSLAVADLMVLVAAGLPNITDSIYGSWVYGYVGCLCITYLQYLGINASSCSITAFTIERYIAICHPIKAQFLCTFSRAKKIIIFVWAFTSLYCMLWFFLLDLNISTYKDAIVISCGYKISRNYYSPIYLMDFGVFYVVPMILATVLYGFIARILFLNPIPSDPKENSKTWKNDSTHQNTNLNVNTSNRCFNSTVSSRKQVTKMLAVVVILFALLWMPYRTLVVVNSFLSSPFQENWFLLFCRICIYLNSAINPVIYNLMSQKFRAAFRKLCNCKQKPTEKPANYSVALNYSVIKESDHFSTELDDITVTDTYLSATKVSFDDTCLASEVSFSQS
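Fluo-8-loaded TRHR cells; 10 s baseline, compound added, kinetic Ca2+ fluorescence read 1/s, agonist mode.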
TRHR PAM: allosteric enhancers of human TRH receptor; P34981; TRHR cells, fluo-8 calcium fluorescence, EC20 TRH enhancement; enhancement, % at 2 µM; hit rate 0.66% among 360,000; AID 493056; in the data active = enhancement above about 30%; also: 0% is about no effect
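Enhancer read-out: after compound pinning and an initial kinetic agonist-mode read, an EC20 of TRH (10 nM final) was injected and fluo-8 calcium signal (Ex 480/Em 530) followed at 1 s/cycle for 100 cycles in TRHR-expressing cells.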
Numbers without * were called inactive; . = no result given; ! = not active in a repeat. Rule as the data show it, unless noted: active = activation above about 30%; inactive = the rest.

SMILES | D1 PAM | D1 antagonist | D1 agonist | TRHR agonist | TRHR PAM
Cc1ccc(CCNC(=O)c2cc3ccccn3n2)cc1 | 1.0 | -14.6 | 2.4 | -0.5 | -2.8
COc1ccc(-c2nnc(SCC(=O)NCc3cccs3)n2CC(C)C)cc1 | 0.5 | -4.4 | 1.4 | -0.4 | -1.5
Cc1cccc(N(CC(=O)NC2CCCC2)C(=O)CCCC(=O)Nc2ccccn2)c1 | 3.7 | -34.4* | -0.2 | -0.1 | -10.3
CCOC(=O)COc1ccc(S(=O)(=O)Nc2ccc3c(c2)OCCO3)cc1 | -4.8 | -19.7 | 33.4* | 1.6 | -7.6
CCOC(=O)c1c(C)oc2c1c(C=NCCO)c(O)c1ccccc12 | -4.5 | -40.6* | 4.3 | 4.1 | -1.0
COc1ccc(CC(=O)NC2CC2)cc1OC | -2.4 | 16.2 | 1.7 | 0.4 | -7.5
CCN(C(=O)Cn1nc(Cc2cccnc2)c2ccccc2c1=O)c1ccccc1F | -1.0 | -5.1 | 0.4 | -0.4 | 2.1
O=C(Nc1ccc(Cl)cc1)c1cnn2c1NC(c1ccccc1)=CC2c1ccccc1 (stereo not given) | -4.3 | -11.4 | 4.9 | 0.0 | 13.7
Cc1nn(C2CCS(=O)(=O)C2)c2nc(C3CC3)cc(C(=O)Nc3cccc(C#N)c3)c12 (stereo not given) | -6.3 | -35.9* | 6.4 | 0.7 | 0.3
O=C(COc1ccc(Br)cc1)N1CCN(c2ccccc2)CC1 | -2.8 | 0.2 | 0.1 | 0.5 | -2.0
O=C(NCCCc1ccccc1)c1ccccc1 | 7.5 | -41.1* | 0.6 | 0.0 | 3.0
COC(=O)c1ccc(/C=C/C(=O)c2ccc(OC)c(OC)c2)cc1 | -7.1 | 3.5 | 2.2 | 0.2 | 35.5*
Cc1ccc(S(=O)(=O)Cn2nnnc2C(C(C)C)N2CCC(C(N)=O)CC2)cc1 (stereo not given) | -1.9 | -2.7 | 0.6 | -0.2 | -6.0
C#CCOCCOCCOCCNc1nc(N2CCN(C(=O)CCCCCCCCCCNC(=O)[C@H](CO)n3cc(CCCSC)nn3)CC2)nc(N2CCN(C(=O)CCCCCCCCCCNC(=O)[C@@H]([C@H](C)O)n3cc(C)nn3)CC2)n1 | -0.2 | -5.3 | 14.6 | 1.9 | -3.9
COc1ccc(CCC(=O)NCCc2csc(-c3cccc(F)c3)n2)cc1 | -0.7 | -16.4 | -0.9 | -1.0 | 5.2
C#Cc1nc(Nc2cccc(Cl)c2)nc(NC2CCCC2)n1 | 0.3 | -20.1 | 2.0 | -1.1 | -0.6
Cc1c(C(=O)Nc2c(F)cccc2F)sc2ncn(Cc3ccccc3F)c(=O)c12 | -5.2 | -1.5 | 5.2 | 0.3 | -8.0
CCCCCn1c(=O)[nH]c2cc(C(=O)Nc3ccc(F)c(F)c3)ccc2c1=O | 0.7 | 6.6 | 0.9 | 0.0 | 2.1
Cc1cccc(CNC(=O)c2ccc(NC(=O)N3CCSc4ccccc43)cc2)c1 | -3.5 | 14.7 | 5.1 | -0.6 | 13.6
Cc1c2cnn(CC(=O)NC(C)C)c(=O)c2c(C)n1Cc1cccc(Cl)c1 | -2.2 | -54.7* | 10.9 | -0.1 | 0.9
COc1ccc(C(=O)Nc2cccc(OCc3cc(=O)n4c5c(sc4n3)CCCC5)c2)cc1 | 0.1 | -30.2* | 0.3 | 0.3 | 7.2
CCOc1cc(S(=O)(=O)n2ccc(C)n2)ccc1Br | -5.6 | -36.9* | 7.6 | 0.1 | -13.7
Cc1nn(-c2ccccc2)c2nc(C3CC3)cc(C(=O)Nc3ccccc3F)c12 | -6.5 | -6.2 | 7.6 | 0.9 | 12.3
COc1ccc(CNc2oc(COc3ccc(Cl)cc3)nc2C#N)cc1 | -7.0 | -30.0* | 3.9 | -1.7 | -8.8
COC(=O)C1=C(C)N(Cc2ccccc2)C(=NCCc2ccccn2)N[C@H]1c1cccc(C(F)(F)F)c1 | -4.9 | -15.5 | 34.3* | 8.1 | -9.6
SMILES | D1 PAM | D1 antagonist | D1 agonist | TRHR agonist | TRHR PAM
COCCn1c(N)c(C(=O)NS(=O)(=O)c2ccc(C)cc2)c(=O)[nH]c1=O | 1.1 | -31.8* | 7.3 | 0.1 | -3.5
COc1ccc(-c2nc(-c3ccc(Br)o3)no2)cc1OC | 0.2 | -8.9 | -0.5 | 1.1 | -10.7
O=C(CCn1ccc2cc(S(=O)(=O)N3CCCC3)ccc21)NCc1ccccc1F | -2.0 | -31.3*! | 4.6 | 0.9 | -2.9
CCCc1cc(=O)[nH]c(Nc2ccccc2O)n1 | 2.2 | -10.5 | 13.1 | 5.7 | 23.1
CN1CCN(c2ccc(S(=O)(=O)N3CCCCC3)cc2NC(=O)c2ccc(C#N)cc2)CC1 | -2.3 | -44.6* | 0.7 | 0.6 | 0.7
O=C(Nc1nc2ccc(F)cc2s1)C1CC(=O)N(c2ccc3c(c2)OCCO3)C1 (stereo not given) | -5.7 | -16.3 | 8.2 | 0.3 | -5.0
O=C(NCc1ccccn1)c1cccc(S(=O)(=O)Nc2ccccc2Cl)c1 | 1.6 | -16.7 | 1.4 | 0.2 | 6.2
Fc1ccc(Nc2nnc(C(F)(F)F)s2)cc1Cl | 2.6 | -24.0 | 24.6 | 2.7 | -6.6
Cc1nc2scc(C)n2c(=O)c1S(=O)(=O)Nc1cccc(O)c1 | -5.5 | -47.7* | 4.4 | 0.1 | -2.4
O=C(Cn1c(SCc2ccccc2F)nc2cccnc21)Nc1ccc(F)c(Cl)c1 | 2.0 | 0.5 | 10.8 | 0.7 | 36.0*
O=C(Cn1cc(S(=O)(=O)Cc2ccccc2F)c2ccccc21)NCc1ccccc1 | -2.1 | 7.4 | 2.6 | 0.1 | 3.5
CCOC(=O)C1CCN(c2ccc(C(N)=O)cc2[N+](=O)[O-])CC1 | -4.2 | -33.0* | 10.8 | -0.1 | 12.3
CCCCCn1c(=O)[nH]c2cc(C(=O)N3CCN(c4cccc(C(F)(F)F)c4)CC3)ccc2c1=O | -0.1 | -6.3 | 0.9 | 0.5 | 4.9
CC1CCCCC1NC(=O)C1CCC(CNS(=O)(=O)c2cccc3cccnc23)CC1 (stereo not given) | 17.5 | -36.6* | 1.1 | 0.8 | -5.9
CC1CC(=O)Nc2ccccc2S1(=O)=O (stereo not given) | -1.1 | -32.2* | 2.4 | 0.8 | 4.7
CC(=O)c1cccc(NC(=S)N2CCc3ccccc32)c1 | 0.8 | -31.7* | 2.1 | -1.0 | -5.9
CC(=O)Nc1ccc(NC(=O)C2CCN(c3cnccn3)CC2)cc1 | 2.4 | 2.7 | 0.1 | 0.6 | -1.7
COC(=O)c1cc(S(=O)(=O)N2CCN(c3ccccc3)CC2)c[nH]1 | -9.2 | -4.5 | 15.6 | 0.8 | -2.5
CCN(CC)S(=O)(=O)c1ccc(Cl)c(C(=O)NC2CCN(Cc3ccccc3)CC2)c1 | -5.2 | -7.9 | 6.2 | -0.2 | -0.6
COc1ccc2c(c1OC)C[N+]1([O-])CCc3cc4c(cc3C1C2)OCO4 (stereo not given) | -2.2 | -38.2* | 2.7 | -0.2 | -2.5
CCn1cc(C(=O)NC(C)C)c(=O)c2cc(F)c(N3CCN(C(=O)c4ccco4)CC3)cc21 | -3.5 | -31.3* | 5.0 | 0.0 | 0.9
O=C(COC(=O)C1C2CC3OC(=O)C1C3C2)Nc1ccc(Br)cc1 (stereo not given) | . | 7.5 | 32.6* | -1.9 | -3.3
CCCCOC(=O)c1cccc(NC(=O)/C=C/c2ccccc2Cl)c1 | -2.4 | -16.3 | 16.4 | 4.1 | -10.4
NC(=O)C1CCN(c2nc(-c3ccc(Br)cc3)cs2)CC1 | -1.7 | -46.1*! | 1.0 | 0.3 | 2.2
CCCNc1c(NC(=O)c2ccc3c(c2)OCO3)c(=O)oc2ccccc12 | 1.5 | 4.7 | 5.5 | 0.7 | 7.9
Clc1cccc(CSc2ccc(-c3cccs3)nn2)c1 | -3.4 | -2.7 | 44.8* | -0.1 | 1.7
